Measurements as given in PubChem BioAssay (NCATS).
Records with an inconclusive call do not appear. Active and inactive are the calls of the source. Calls come from the whole dose curve; as a rule, active = well fitted curve in the direction sought with a large enough effect; inconclusive = small, poorly fitted or top-dose-only effect, or another doubt; inactive = no such curve, though single readings can be large; an effect the other way counts as inactive or inconclusive.

Legend:
[1] = target: ATP-dependent 6-phosphofructokinase (Trypanosoma brucei brucei) (UniProt O15648); experiment: qHTS Assay to Find Inhibitors of T. brucei phosphofructokinase: hit validation (AID 492961);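 note: luminescence reports ADP formed as PFK phosphorylates fructose-6-phosphate with ATP; % is set by controls: 0 for no effect and ±100 for the full control effect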
Chain of ATP-dependent 6-phosphofructokinase (Trypanosoma brucei brucei) (O15648 whole entry, looked up): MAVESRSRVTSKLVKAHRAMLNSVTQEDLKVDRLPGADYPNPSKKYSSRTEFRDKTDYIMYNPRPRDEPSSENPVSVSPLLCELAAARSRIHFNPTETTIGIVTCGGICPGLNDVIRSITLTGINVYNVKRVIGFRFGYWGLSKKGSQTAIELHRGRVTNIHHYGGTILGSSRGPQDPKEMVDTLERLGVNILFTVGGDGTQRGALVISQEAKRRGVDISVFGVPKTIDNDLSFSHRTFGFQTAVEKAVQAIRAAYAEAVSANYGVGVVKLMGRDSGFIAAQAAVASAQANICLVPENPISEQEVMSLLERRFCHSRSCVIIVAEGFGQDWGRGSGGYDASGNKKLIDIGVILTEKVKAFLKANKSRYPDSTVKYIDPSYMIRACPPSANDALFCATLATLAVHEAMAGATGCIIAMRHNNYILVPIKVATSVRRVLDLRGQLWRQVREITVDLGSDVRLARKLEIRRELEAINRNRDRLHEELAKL
Method in brief: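 Compounds titrated; %activity normalized to 0x and 1x enzyme controls, curve-fitted. Readout: ADP-Glo luminescence after 45 min room-temperature reaction of 1.25 nM PFK, 0.1 mM ATP, 0.5 mM F6P, pH 8.0.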

[2] = target: Ubiquitin carboxyl-terminal hydrolase 1 (Homo sapiens) (UniProt O94782); experiment: Inhibitors of USP1/UAF1: Pilot qHTS (AID 504865); note: potency is the fitted concentration of half-maximal effect; nearly all actives have a fitted effect of over 35% in size
Chain of Ubiquitin carboxyl-terminal hydrolase 1 (Homo sapiens) (O94782 whole entry, looked up): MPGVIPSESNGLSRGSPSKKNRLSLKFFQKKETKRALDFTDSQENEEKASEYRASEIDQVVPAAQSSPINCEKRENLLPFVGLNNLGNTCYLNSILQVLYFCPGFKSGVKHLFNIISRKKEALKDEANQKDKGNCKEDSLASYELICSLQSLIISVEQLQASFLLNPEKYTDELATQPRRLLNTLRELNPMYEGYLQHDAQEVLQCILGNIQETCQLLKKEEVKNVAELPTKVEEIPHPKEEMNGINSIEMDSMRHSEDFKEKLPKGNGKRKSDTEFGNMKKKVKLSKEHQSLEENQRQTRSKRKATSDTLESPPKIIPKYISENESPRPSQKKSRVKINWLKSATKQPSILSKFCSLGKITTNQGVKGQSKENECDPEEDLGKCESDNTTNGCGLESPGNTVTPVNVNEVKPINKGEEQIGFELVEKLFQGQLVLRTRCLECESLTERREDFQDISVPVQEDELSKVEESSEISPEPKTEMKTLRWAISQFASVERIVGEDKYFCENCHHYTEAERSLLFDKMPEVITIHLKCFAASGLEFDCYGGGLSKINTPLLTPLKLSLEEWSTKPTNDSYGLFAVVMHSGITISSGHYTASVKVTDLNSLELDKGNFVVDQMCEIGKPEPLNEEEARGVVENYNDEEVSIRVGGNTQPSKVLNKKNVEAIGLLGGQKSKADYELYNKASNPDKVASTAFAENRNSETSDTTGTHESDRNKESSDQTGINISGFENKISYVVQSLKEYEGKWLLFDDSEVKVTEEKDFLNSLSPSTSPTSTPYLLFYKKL
Method in brief: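 USP1/UAF1 complex (1nM) preincubated with compound 15 min at room temperature, then Ub-Rho substrate (150nM final) added. Fluorescence read kinetically at 480/540 nm, 6 reads every 60 seconds. Buffer: 50mM HEPES pH 7.8, 0.5mM EDTA, 0.1 mg/ml BSA, 1mM TCEP, 0.01% Tween-20.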

[3] = target: Luciferin 4-monooxygenase (Photinus pyralis) (UniProt P08659); experiment: Biochemical firefly luciferase enzyme assay for NPC (AID 624030); note: potency is the fitted concentration of half-maximal effect; nearly all actives have a fitted effect of over 70% in size
Chain of Luciferin 4-monooxygenase (Photinus pyralis) (P08659 whole entry, looked up): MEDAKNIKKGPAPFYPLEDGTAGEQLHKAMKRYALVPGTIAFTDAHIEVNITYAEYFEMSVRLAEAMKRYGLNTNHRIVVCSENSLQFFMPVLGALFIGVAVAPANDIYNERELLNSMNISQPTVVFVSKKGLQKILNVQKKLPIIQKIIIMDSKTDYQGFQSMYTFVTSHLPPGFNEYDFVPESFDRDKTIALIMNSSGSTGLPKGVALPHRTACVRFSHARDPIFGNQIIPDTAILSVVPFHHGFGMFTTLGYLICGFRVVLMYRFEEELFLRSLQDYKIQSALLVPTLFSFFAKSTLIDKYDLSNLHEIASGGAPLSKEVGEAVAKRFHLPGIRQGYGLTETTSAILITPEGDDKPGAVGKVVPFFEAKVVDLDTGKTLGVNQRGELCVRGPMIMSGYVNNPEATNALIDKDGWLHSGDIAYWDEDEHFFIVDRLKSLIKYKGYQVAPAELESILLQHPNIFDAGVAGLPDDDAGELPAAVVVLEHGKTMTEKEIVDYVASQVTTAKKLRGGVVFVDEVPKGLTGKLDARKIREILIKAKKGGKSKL
Method in brief: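 Purified P. pyralis luciferase at 10 nM in 50 mM Tris Acetate (final), luminescence read within 5 minutes of enzyme addition to compounds. Activity normalised to PTC124 versus DMSO; concentration-response curves classed by r2, magnitude and activity.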

[4] = S16 Schwann cell viability assay (CellTiter-Glo assay) (AID 624031);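 note: native untransfected S16 rat Schwann cells; cellular ATP luminescence as a viability measure; plate controls were DMSO-treated cells for no effect and cell-free wells for full effect; nearly all actives have a fitted effect of over 70% in size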
Method in brief: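 Following overnight culture in 10% FBS DMEM, parental S16 rat Schwann cells are dosed for 24 h at 37 °C. Viability is read as CellTiter-Glo luminescence and expressed as % activity relative to DMSO (0%) and no-cell wells.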

[5] = S16 Schwann cell PMP22 intronic element firefly luciferase assay (AID 624032);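 note: plate controls were DMSO for no effect and PTC124 positive control mean for full effect; nearly all actives have a fitted effect of over 30% in size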
Method in brief: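 Rat S16 Schwann cells stably carrying firefly luciferase driven by a PMP22 intronic element, in 10% FBS, treated 24 h at 37 C. ONE-Glo luminescence normalized to PTC124 control and DMSO (0%); curves classed by r2, magnitude and activity.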

Furin (Homo sapiens) = Furin (Homo sapiens) (UniProt P09958); experiment: Furin counterscreen qHTS for Zika virus inhibitors (AID 1347149); note: potency is the fitted concentration of half-maximal effect; nearly all actives have a fitted effect of over 70% in size
Chain of Furin (Homo sapiens) (P09958 whole entry, looked up): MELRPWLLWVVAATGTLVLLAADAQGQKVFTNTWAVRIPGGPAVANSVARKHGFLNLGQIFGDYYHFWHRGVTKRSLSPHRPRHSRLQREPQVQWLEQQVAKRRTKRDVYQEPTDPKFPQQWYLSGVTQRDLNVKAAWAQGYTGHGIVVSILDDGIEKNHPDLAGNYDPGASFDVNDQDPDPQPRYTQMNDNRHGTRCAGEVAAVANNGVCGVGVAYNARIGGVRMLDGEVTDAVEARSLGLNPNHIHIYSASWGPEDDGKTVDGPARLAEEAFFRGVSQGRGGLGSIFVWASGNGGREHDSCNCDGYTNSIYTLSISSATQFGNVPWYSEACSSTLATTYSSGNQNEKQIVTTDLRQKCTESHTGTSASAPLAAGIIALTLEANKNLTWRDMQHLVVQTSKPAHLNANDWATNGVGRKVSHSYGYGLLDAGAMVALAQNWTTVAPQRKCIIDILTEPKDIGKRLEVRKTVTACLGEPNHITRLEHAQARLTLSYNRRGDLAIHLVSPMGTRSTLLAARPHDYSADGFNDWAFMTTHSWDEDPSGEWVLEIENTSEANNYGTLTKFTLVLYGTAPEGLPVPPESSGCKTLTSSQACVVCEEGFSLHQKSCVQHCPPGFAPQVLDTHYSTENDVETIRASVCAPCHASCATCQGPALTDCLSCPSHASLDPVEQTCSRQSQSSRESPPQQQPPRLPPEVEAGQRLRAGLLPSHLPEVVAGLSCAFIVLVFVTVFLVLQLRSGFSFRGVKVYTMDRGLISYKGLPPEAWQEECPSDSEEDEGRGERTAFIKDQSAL
Method in brief: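 Counterscreen measures cleavage of 2 microM BOC-RVRR-AMC, below its ~15 microM Km, by 5 nM full-length human furin at pH 7.0 after a 15-min compound preincubation. Inhibition derives from the 15-min fluorescence increase at 37C.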

[6] = Confirmatory screen NINDS Rhodamine qHTS for Zika virus inhibitors (AID 1347161); note: potency is the fitted concentration of half-maximal effect; nearly all actives have a fitted effect of over 60% in size
Method in brief: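 Single-chain NS2B-NS3 protease, 25 nM, pH 8.0; compounds preincubated 15 min. Activity: Rhodamine110 release from 1.5 microM substrate over 15 min, room temperature, data fitted to 4-parameter Hill.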

[7] = Tertiary RLuc qRT-PCR qHTS assay for Zika virus inhibitors (AID 1347169); note: top concentration of the series differs between compounds; % is set by controls: 0 for no effect and ±100 for the full control effect; nearly all actives have a fitted effect of over 55% in size
Method in brief: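 Vero cells (1,000 per well) plated overnight at 37 degrees C, treated with compound in DMSO, then infected with recombinant ZIKV-RLuc (Cambodian) at MOI 1-2 for 48-72 hrs. Live-cell Renilla luciferase substrate added; luminescence read after 1-1.5 hrs.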

[8] = qHTS profiling for inhibitors of Plasmodium falciparum proliferation (AID 504749);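 note: 0% = DMSO vehicle and full inhibition = artemisinin control; nearly all actives have a fitted effect of over 60% in size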; conditions: P. falciparum in erythrocytes, SYBR Green DNA, 72 h, at 28.7 µM (top of the series)
Method in brief: (§1)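 Each compound contacts P. falciparum-infected red blood cells for 72 h at 37 C; lysis buffer (Tris, EDTA, saponin, Triton X, SYBR Green I) is added and fluorescence measured next morning; values normalized to controls.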

3D7 = experiment: as above; conditions: P. falciparum in erythrocytes, SYBR Green DNA, 72 h; series mostly up to 28.7 µM
Method in brief: as §1

AA1029 = experiment: as above; conditions: P. falciparum in erythrocytes, SYBR Green DNA, 72 h; series mostly up to 28.7 µM
Method in brief: as §1

AS120 = experiment: as above; conditions: P. falciparum in erythrocytes, SYBR Green DNA, 72 h; series mostly up to 28.7 µM
Method in brief: as §1

ATS189 = experiment: as above; conditions: P. falciparum in erythrocytes, SYBR Green DNA, 72 h; series mostly up to 28.7 µM
Method in brief: as §1

ATS95 = experiment: as above; conditions: P. falciparum in erythrocytes, SYBR Green DNA, 72 h; series mostly up to 28.7 µM
Method in brief: as §1

C2A = experiment: as above; conditions: P. falciparum in erythrocytes, SYBR Green DNA, 72 h; series mostly up to 28.7 µM
Method in brief: as §1

CP185 = experiment: as above; conditions: P. falciparum in erythrocytes, SYBR Green DNA, 72 h; series mostly up to 28.7 µM
Method in brief: as §1

CP191 = experiment: as above; conditions: P. falciparum in erythrocytes, SYBR Green DNA, 72 h; series mostly up to 28.7 µM
Method in brief: as §1

CP192 = experiment: as above; conditions: P. falciparum in erythrocytes, SYBR Green DNA, 72 h; series mostly up to 28.7 µM
Method in brief: as §1

CP194 = experiment: as above; conditions: P. falciparum in erythrocytes, SYBR Green DNA, 72 h; series mostly up to 28.7 µM
Method in brief: as §1

CP201 = experiment: as above; conditions: P. falciparum in erythrocytes, SYBR Green DNA, 72 h; series mostly up to 28.7 µM
Method in brief: as §1

CP211 = experiment: as above; conditions: P. falciparum in erythrocytes, SYBR Green DNA, 72 h; series mostly up to 28.7 µM
Method in brief: as §1

CP217 = experiment: as above; conditions: P. falciparum in erythrocytes, SYBR Green DNA, 72 h; series mostly up to 28.7 µM
Method in brief: as §1

CP237 = experiment: as above; conditions: P. falciparum in erythrocytes, SYBR Green DNA, 72 h; series mostly up to 28.7 µM
Method in brief: as §1

CP238 = experiment: as above; conditions: P. falciparum in erythrocytes, SYBR Green DNA, 72 h; series mostly up to 28.7 µM
Method in brief: as §1

CP250 = experiment: as above; conditions: P. falciparum in erythrocytes, SYBR Green DNA, 72 h; series mostly up to 28.7 µM
Method in brief: as §1

CP252 = experiment: as above; conditions: P. falciparum in erythrocytes, SYBR Green DNA, 72 h; series mostly up to 28.7 µM
Method in brief: as §1

CP256 = experiment: as above; conditions: P. falciparum in erythrocytes, SYBR Green DNA, 72 h; series mostly up to 28.7 µM
Method in brief: as §1

CP260 = experiment: as above; conditions: P. falciparum in erythrocytes, SYBR Green DNA, 72 h; series mostly up to 28.7 µM
Method in brief: as §1

CP262 = experiment: as above; conditions: P. falciparum in erythrocytes, SYBR Green DNA, 72 h; series mostly up to 28.7 µM
Method in brief: as §1

CP265 = experiment: as above; conditions: P. falciparum in erythrocytes, SYBR Green DNA, 72 h; series mostly up to 28.7 µM
Method in brief: as §1

CP266 = experiment: as above; conditions: P. falciparum in erythrocytes, SYBR Green DNA, 72 h; series mostly up to 28.7 µM
Method in brief: as §1

CP268 = experiment: as above; conditions: P. falciparum in erythrocytes, SYBR Green DNA, 72 h; series mostly up to 28.7 µM
Method in brief: as §1

CP269 = experiment: as above; conditions: P. falciparum in erythrocytes, SYBR Green DNA, 72 h; series mostly up to 28.7 µM
Method in brief: as §1

CP286 = experiment: as above; conditions: P. falciparum in erythrocytes, SYBR Green DNA, 72 h; series mostly up to 28.7 µM
Method in brief: as §1

CP291 = experiment: as above; conditions: P. falciparum in erythrocytes, SYBR Green DNA, 72 h; series mostly up to 28.7 µM
Method in brief: as §1

CP297 = experiment: as above; conditions: P. falciparum in erythrocytes, SYBR Green DNA, 72 h; series mostly up to 28.7 µM
Method in brief: as §1

CP305 = experiment: as above; conditions: P. falciparum in erythrocytes, SYBR Green DNA, 72 h; series mostly up to 28.7 µM
Method in brief: as §1

CP315 = experiment: as above; conditions: P. falciparum in erythrocytes, SYBR Green DNA, 72 h; series mostly up to 28.7 µM
Method in brief: as §1

CP325 = experiment: as above; conditions: P. falciparum in erythrocytes, SYBR Green DNA, 72 h; series mostly up to 28.7 µM
Method in brief: as §1

CP329 = experiment: as above; conditions: P. falciparum in erythrocytes, SYBR Green DNA, 72 h; series mostly up to 28.7 µM
Method in brief: as §1

CP335 = experiment: as above; conditions: P. falciparum in erythrocytes, SYBR Green DNA, 72 h; series mostly up to 28.7 µM
Method in brief: as §1

DFO2036 = experiment: as above; conditions: P. falciparum in erythrocytes, SYBR Green DNA, 72 h; series mostly up to 28.7 µM
Method in brief: as §1

DIV14 = experiment: as above; conditions: P. falciparum in erythrocytes, SYBR Green DNA, 72 h; series mostly up to 28.7 µM
Method in brief: as §1

DIV17 = experiment: as above; conditions: P. falciparum in erythrocytes, SYBR Green DNA, 72 h; series mostly up to 28.7 µM
Method in brief: as §1

DIV30 = experiment: as above; conditions: P. falciparum in erythrocytes, SYBR Green DNA, 72 h; series mostly up to 28.7 µM
Method in brief: as §1

ECU = experiment: as above; conditions: P. falciparum in erythrocytes, SYBR Green DNA, 72 h; series mostly up to 28.7 µM
Method in brief: as §1

FAB9 = experiment: as above; conditions: P. falciparum in erythrocytes, SYBR Green DNA, 72 h; series mostly up to 28.7 µM
Method in brief: as §1

GB4 = experiment: as above; conditions: P. falciparum in erythrocytes, SYBR Green DNA, 72 h; series mostly up to 28.7 µM
Method in brief: as §1

JCK = experiment: as above; conditions: P. falciparum in erythrocytes, SYBR Green DNA, 72 h; series mostly up to 28.7 µM
Method in brief: as §1

N140 = experiment: as above; conditions: P. falciparum in erythrocytes, SYBR Green DNA, 72 h; series mostly up to 28.7 µM
Method in brief: as §1

P93_24 = experiment: as above; conditions: P. falciparum in erythrocytes, SYBR Green DNA, 72 h; series mostly up to 28.7 µM
Method in brief: as §1

P94_40 = experiment: as above; conditions: P. falciparum in erythrocytes, SYBR Green DNA, 72 h; series mostly up to 28.7 µM
Method in brief: as §1

PAD = experiment: as above; conditions: P. falciparum in erythrocytes, SYBR Green DNA, 72 h; series mostly up to 28.7 µM
Method in brief: as §1

PC15 = experiment: as above; conditions: P. falciparum in erythrocytes, SYBR Green DNA, 72 h; series mostly up to 28.7 µM
Method in brief: as §1

PC26 = experiment: as above; conditions: P. falciparum in erythrocytes, SYBR Green DNA, 72 h; series mostly up to 28.7 µM
Method in brief: as §1

PC49 = experiment: as above; conditions: P. falciparum in erythrocytes, SYBR Green DNA, 72 h; series mostly up to 28.7 µM
Method in brief: as §1

SC27B = experiment: as above; conditions: P. falciparum in erythrocytes, SYBR Green DNA, 72 h; series mostly up to 28.7 µM
Method in brief: as §1

TAB109 = experiment: as above; conditions: P. falciparum in erythrocytes, SYBR Green DNA, 72 h; series mostly up to 28.7 µM
Method in brief: as §1

TAB113 = experiment: as above; conditions: P. falciparum in erythrocytes, SYBR Green DNA, 72 h; series mostly up to 28.7 µM
Method in brief: as §1

TAB165 = experiment: as above; conditions: P. falciparum in erythrocytes, SYBR Green DNA, 72 h; series mostly up to 28.7 µM
Method in brief: as §1

W2 = experiment: as above; conditions: P. falciparum in erythrocytes, SYBR Green DNA, 72 h; series mostly up to 28.7 µM
Method in brief: as §1

CC(C)(O)c1ccccc1CC[C@H](SCC1(CC(=O)O)CC1)c1cccc(/C=C/c2ccc3ccc(Cl)cc3n2)c1
inactive: outcome [1] | outcome [4] | Potency [5] | Potency [7] | activity, negative = inhibition ([8]; parasite line A) -2.01% | activity, negative = inhibition ([8]; parasite line B) -18.3% | Potency (3D7) | Potency (AA1029) | Potency (AS120) | Potency (ATS189) | Potency (ATS95) | Potency (C2A) | Potency (CP185) | Potency (CP191) | Potency (CP192) | Potency (CP194) | Potency (CP201) | Potency (CP211) | Potency (CP217) | Potency (CP237) | Potency (CP238) | Potency (CP250) | Potency (CP252) | Potency (CP256) | Potency (CP260) | Potency (CP262) | Potency (CP265) | Potency (CP266) | Potency (CP268) | Potency (CP269) | Potency (CP286) | Potency (CP291) | Potency (CP297) | Potency (CP305) | Potency (CP315) | Potency (CP325) | Potency (CP329) | Potency (CP335) | Potency (DFO2036) | Potency (DIV14) | Potency (DIV17) | Potency (DIV30) | Potency (ECU) | Potency (FAB9) | Potency (GB4) | Potency (JCK) | Potency (N140) | Potency (P93_24) | Potency (P94_40) | Potency (PAD) | Potency (PC15) | Potency (PC26) | Potency (PC49) | Potency (SC27B) | Potency (TAB109) | Potency (TAB113) | Potency (TAB165) | Potency (W2)
active: Potency [2] 39.8 µM | Potency [3] 11.4 µM | Potency (Furin (Homo sapiens)) 52.7 µM | Potency [6] 22.4 µM
